The text below walks through data of PubChem BioAssay (NCATS).

Records with an inconclusive call do not appear. Where a call stands in place of a potency, no number is given. Activity calls are given as the source filed them. Calls follow the shape of the dose curve; as a rule, active = well fitted inhibition curve with a large enough effect; inconclusive = small, poorly fitted or top-dose-only effect; inactive = no such curve, though single readings can be large or run the other way. *1 amine or outer side, *2 acyl side, *3 side chain or, on linkers, in order; H or OH if unused. Where a SMILES comes first, the peptide text is derived from it. [ ]: non-standard residue; d: D form. X13 = O=C(C(CC(O)CO)O[*:1])[*:2]; NMeV = CN[CH](C(=O)O)C(C)C; NMeA = CN[CH](C)C(=O)O; βAla = NCCC(=O)O

For assay [1], the system named is Zika virus NS2B-NS3 protease (unlinked complex). Description: Primary screen GU Rhodamine qHTS for Zika virus inhibitors: Unlinked NS2B-NS3 protease assay (AID 1347159). Also: nearly all actives have a fitted effect of over 60% in size. Conditions: Recombinant ZIKV NS2B-NS3 protease, Rhodamine110 substrate fluorescence; series mostly up to 107 µM. A digest of the protocol: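 In dose–response format, inhibition of unlinked protease (25 nM) was measured with 1.5 microM bis-peptide Rhodamine110 substrate. Aprotinin served as the intraplate control.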

The test system of assay [2] is Zika virus NS2B-NS3 protease (linked construct). In words: Primary screen NINDS Rhodamine qHTS for Zika virus inhibitors (AID 1347160). Also: nearly all actives have a fitted effect of over 55% in size. Conditions: purified NS2B-NS3 protease, Rhodamine110 substrate fluorescence; series mostly up to 33.1 µM. A digest of the protocol: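 Each compound, titrated, sat 15 min with 25 nM linked protease before 1.5 microM Rhodamine110 substrate went in. Fluorescence gain over the next 15 min, in pH 8.0 Tris with Tween 20, gave Hill-fitted curves.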

Take `NC(N)=NCCC[C@H](NC(=O)c1sccc1NS(=O)(=O)c1cccc2nsnc12)C(=O)O`: the Potency result in assay [1] and in assay [2] was “inactive” in each case.
On to `Cc1c(F)cc(C(=O)NC2CC2)cc1-c1ccc(C(=O)NCC(C)(C)C)cn1`, for which the Potency entry in assay [1] and in assay [2] was “inactive” each time.
With `CCC(C)C1NC(=O)C2CCCN2C(=O)C(CC(O)CO)OC(=O)CCNC(=O)C(C)N(C)C(=O)C(C(C)C)N(C)C1=O` (stereo unspecified) (cyclo([X13]PI[NMeV][NMeA][βAla]); configuration not given here), the Potency entry in assay [1] and in assay [2] was “inactive” each time.
As for `CC1=C[C@@H]2[C@H]3[C@@H]4O[C@@](C)(CC[C@H]4O)[C@H]3CC(=O)[C@]23C(=O)N[C@@H](CC(C)C)[C@@H]3[C@@H]1C`, the Potency result in assay [1] and in assay [2] was “inactive” each time.
For the molecule `CC1CCC23COC(=O)C2=CC(O)CC3C1(C)CCc1ccoc1` (stereo unspecified), the Potency entry in assay [1] and in assay [2] was “inactive” each time.
For the molecule `CCC1OC(=O)C(C)CC(C)C(=O)/C(C)=C/C(C)C(=O)/C=C/C1(C)O` (stereo unspecified), the Potency entry in assay [1] and in assay [2] was “inactive” throughout.
`CC(C)[C@@](O)(c1ccc2cc(OC(F)F)c(OC(F)F)cc2c1)c1cn[nH]n1`: the Potency entry in assay [1] and in assay [2] was “inactive” each time.
Turning to `COC(=O)C[C@H]1C(C)(C)[C@H](OC(=O)C(C)C)C2CC3=C4CC(=O)O[C@@H](c5ccoc5)[C@]4(C)CCC3[C@@]1(C)C2=O` (stereo partly specified), the Potency entry in assay [1] and in assay [2] was “inactive” each time.
As for `C=C1CC[C@@H]2C(C)(C)CCC[C@@]2(C)[C@@H]1CC/C(=C/C(=O)OC)COC(C)=O`, the Potency entry in assay [1] and in assay [2] was “inactive” throughout.
With `C=C1CC[C@@]2(OC1)O[C@H]1CC3[C@@H]4CC=C5C[C@@H](O)C[C@@H](O[C@@H]6OC[C@H](O)[C@H](O)[C@H]6O[C@@H]6O[C@@H](C)[C@H](O)[C@@H](O)[C@H]6O)[C@]5(C)C4CC[C@]3(C)[C@H]1[C@@H]2C` (stereo partly specified), the Potency entry in assay [1] and in assay [2] was “inactive” each time.
On to `C=C1CCC(OC(C)=O)C2(C)CC3OC(=O)C(C)=C3CC12` (stereo unspecified), for which the Potency entry in assay [1] and in assay [2] was “inactive” each time.
Take `CC1OC(OC2CCC3(C)C(CCC4(C)C3C=CC35OCC6(CCC(C)(C)CC63)CCC45C)C2(C)CO)C(OC2OC(CO)C(O)C(O)C2O)C(O)C1OC1OC(CO)C(O)C(O)C1O` (stereo unspecified): the Potency entry in assay [1] and in assay [2] was “inactive” throughout.
With `CC(CC12CCCN1C(=O)C1CCCN1C2=O)OC(N)=O` (stereo unspecified), the Potency result in assay [1] and in assay [2] was “inactive” each time.
Consider `COC(=O)C1=COC(O[C@@H]2O[C@H](COC(=O)/C=C/c3ccc(O)cc3)[C@@H](O)[C@H](O)[C@H]2O)C2C(CO)=CCC12` (stereo partly specified), for which the Potency result in assay [1] and in assay [2] was “inactive” in each case.
Regarding `CC1CC(=O)C2C(O)(C1)CC(O)C13OC1c1c(O)cccc1C(=O)C23O` (stereo unspecified), the Potency result in assay [1] and in assay [2] was “inactive” each time.
In the case of `CC1=CC(=O)[C@]2(O[C@@H]3O[C@@H](C)[C@H](O)[C@@H](O)[C@H]3O)C=CO[C@@H](O[C@@H]3O[C@H](CO)[C@@H](O)[C@H](O)[C@H]3O)[C@H]12`, the Potency result in assay [1] and in assay [2] was “inactive” each time.
Regarding `CC1(C)C(=O)N2c3ccccc3C(O)(CC(C(=O)O)n3cnc4ccccc4c3=O)C2N1O` (stereo unspecified), the Potency result in assay [1] and in assay [2] was “inactive” each time.
Turning to `Nc1ccc(-n2nc(C(F)(F)F)cc2C(F)(F)F)cc1`, the Potency result in assay [1] and in assay [2] was “inactive” in each case.
Consider `Cc1noc2c1-c1ccccc1C(c1ccc(Cl)cc1)=N[C@H]2CC(N)=O`, for which the Potency result in assay [1] and in assay [2] was “inactive” each time.
`COc1ccc2[nH]c(S(=O)Cc3ncc(C)c(OC)c3C)nc2c1` (stereo unspecified): the Potency entry in assay [1] and in assay [2] was “inactive” each time.
Turning to `Cc1nnc(-c2ccc3occ(-c4ccc(S(C)=O)cc4)c3c2)o1` (stereo unspecified), the Potency result in assay [1] and in assay [2] was “inactive” each time.
In the case of `CC1(C)[C@@H]2CC=C(CO[C@@H]3O[C@H](CO[C@@H]4OC[C@H](O)[C@H](O)[C@H]4O)[C@@H](O)[C@H](O)[C@H]3O)[C@H]1C2`, the Potency result in assay [1] and in assay [2] was “inactive” throughout.
On to `NC(Cc1c[nH]c2ccc(O)cc12)C(=O)O` (stereo unspecified), for which the Potency result in assay [1] and in assay [2] was “inactive” throughout.
Take `COc1cc(/C=C/C(=O)O[C@H]2[C@@H]3C=CO[C@@H](O[C@@H]4O[C@H](CO)[C@@H](O)[C@H](O)[C@H]4O)[C@@H]3[C@@]3(CO)O[C@@H]23)ccc1O`: the Potency entry in assay [1] and in assay [2] was “inactive” each time.
In the case of `COc1ccc(/C=C/C(=O)O[C@@H]2[C@@H](OC(C)=O)[C@@H](OC(C)=O)[C@H](O[C@H]3[C@@H]4C=CO[C@@H](O[C@@H]5O[C@H](CO)[C@@H](O)[C@H](O)[C@H]5O)[C@@H]4[C@@]4(CO)O[C@@H]34)O[C@H]2C)cc1`, the Potency result in assay [1] and in assay [2] was “inactive” in each case.
In the case of `COc1ccc(C2OCC3C(c4cc(OC)c5c(c4)OCO5)OCC23)cc1OC` (stereo unspecified), the Potency result in assay [1] and in assay [2] was “inactive” throughout.
In the case of `CN[C@H](CNC(=O)N1CCC[C@@H]([C@@H](OCCNC(=O)OC)c2cccc(Cl)c2)C1)C[C@H]1CCCOC1`, the Potency entry in assay [1] and in assay [2] was “inactive” each time.
Consider `O=C(C[C@@H]1C(C(=O)O)=CO[C@@H](O[C@@H]2O[C@H](CO)[C@@H](O)[C@H](O)[C@H]2O)/C1=C\CO)OCCc1ccc(O)cc1`, for which the Potency entry in assay [1] and in assay [2] was “inactive” throughout.
